Laboratory results taken from PubChem BioAssay AID2283160 (EPA ToxCast).
Records with an inconclusive call do not appear. Activity calls are given as the source filed them. Rule for the calls: active = hit-call score of the fitted dose curve at least 0.9, where 1 is the maximum; inconclusive = response in the unintended direction; inactive = score below 0.9.

Target: human Fibroblast Growth Factor Receptor 3 (FGFR3), FGFR3 (gene 2261) (UniProt P22607)
Assay: NVS_ENZ_hFGFR3: NovaScreen (NVS) Enzymatic Assay for human Fibroblast Growth Factor Receptor 3 (FGFR3)
Experimental: NVS_ENZ_hFGFR3 is a biochemical, single-readout assay that uses extracted gene-proteins in a cell-free assay. Measurements were taken 1 hour after chemical dosing in a 384-well plate.NVS_ENZ_hFGFR3 is one of one assay component(s) measured or calculated from the NVS_ENZ_hFGFR3 assay. It is designed to make measurements of enzyme activity, a form of enzyme reporter, as detected with fluorescence intensity signals by Fluorescence and electrophoretic mobility shift technology.Data from the assay component NVS_ENZ_hFGFR3 was analyzed into 1 assay endpoint. This assay endpoint, NVS_ENZ_hFGFR3, was analyzed in the positive analysis fitting direction relative to DMSO as the negative control and baseline of activity. Using a type of enzyme reporter, loss-of-signal activity can be used to understand changes in the enzymatic activity as they relate to the gene FGFR3. Furthermore, this assay endpoint can be referred to as a primary readout, because this assay has produced multiple assay endpoints where this one serves a enzymatic activity function. To generalize the intended target to other relatable targets, this assay endpoint is annotated to the kinase intended target family, where the subfamily is receptor tyrosine kinase.
Binding assays used specific radioligands (tritiated, iodinated) with non-radioactive competitive displacement ligands in agonist or antagonist protocols (as indicated) and various reference compounds and inhibitors to titrate specific binding to receptors and transporters. Most enzyme assays (CYPs, kinases, phosphatases, proteases, HDACs) used recombinant protein and specific substrates (fluorescence mostly, some colorimetric and radioactive) and inhibitors, followed by a biochemical separation of substrate and product. All assays for the biochemical HTS were initially run in duplicate at a single concentration (10 uM for CYP450 assays and 25 uM for all others). Assay-chemical combinations meeting a pre-defined threshold (e.g., 30% inhibition and other criteria defined below) were then run in singleton concentration-response format with maximum concentration of 20 uM for CYPs and 50 uM for all others. Each assay was run with positive and negative controls, and concurrent controls on every plate. The follow-up (secondary) screen tested active chemical-pairs in concentration series, as well as a few additional assays not tested in the primary screen, some selected negative inactives, and several cases re-run in the concentration series for confirmatory purposes.

human Fibroblast Growth Factor Receptor 3 (FGFR3), FGFR3 (gene 2261), sequence (P22607 whole entry, looked up): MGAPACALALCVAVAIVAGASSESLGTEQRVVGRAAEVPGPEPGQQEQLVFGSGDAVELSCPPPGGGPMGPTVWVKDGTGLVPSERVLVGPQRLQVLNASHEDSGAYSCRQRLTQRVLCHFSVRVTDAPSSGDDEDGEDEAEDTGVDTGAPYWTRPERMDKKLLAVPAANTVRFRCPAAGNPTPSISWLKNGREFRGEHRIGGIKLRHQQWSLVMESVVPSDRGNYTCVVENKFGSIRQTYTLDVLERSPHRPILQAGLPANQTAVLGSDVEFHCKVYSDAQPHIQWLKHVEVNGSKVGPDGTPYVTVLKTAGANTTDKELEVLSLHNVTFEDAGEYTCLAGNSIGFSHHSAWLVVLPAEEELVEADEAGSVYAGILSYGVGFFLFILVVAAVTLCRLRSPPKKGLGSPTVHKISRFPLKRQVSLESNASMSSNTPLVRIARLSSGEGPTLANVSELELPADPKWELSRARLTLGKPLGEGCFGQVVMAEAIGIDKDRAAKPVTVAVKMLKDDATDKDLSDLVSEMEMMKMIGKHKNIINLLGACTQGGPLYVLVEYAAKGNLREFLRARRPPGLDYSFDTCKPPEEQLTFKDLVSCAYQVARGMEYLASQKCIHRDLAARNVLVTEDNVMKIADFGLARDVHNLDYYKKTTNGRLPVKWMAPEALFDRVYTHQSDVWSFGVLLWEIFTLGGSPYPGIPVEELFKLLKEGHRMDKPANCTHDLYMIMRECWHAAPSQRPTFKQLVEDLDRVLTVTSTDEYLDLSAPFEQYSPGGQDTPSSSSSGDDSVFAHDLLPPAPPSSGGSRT

| Structure (SMILES) | AC50 | outcome |
| --- | --- | --- |
| S=C(S)NCCNC(=S)S.[Mn+2].[S-]C([S-])=NCCN=C([S-])[S-].[Zn+2] | 38.2 µM (active) | – |
| CN(C)C(=S)SSC(=S)N(C)C | – | inactive |
| CCCCN(CC)c1c([N+](=O)[O-])cc(C(F)(F)F)cc1[N+](=O)[O-] | – | inactive |
| CCOc1cc(Oc2ccc(C(F)(F)F)cc2Cl)ccc1[N+](=O)[O-] | – | inactive |
| CCCC1COC(Cn2cncn2)(c2ccc(Cl)cc2Cl)O1 (stereo not given) | – | inactive |
| CSc1nnc(C(C)(C)C)c(=O)n1N | – | inactive |
| COCC(C)N(C(=O)CCl)c1c(C)csc1C (stereo not given) | – | inactive |
| CNC(=O)Oc1ccccc1OC(C)C | – | inactive |
| CN(C)[C@@H]1C(=O)C(C(N)=O)=C(O)[C@@]2(O)C(=O)C3=C(O)c4c(O)cccc4[C@@](C)(O)[C@H]3[C@H](O)[C@@H]12 | 14.5 µM (active) | – |
| CC(Oc1cccc(Cl)c1)C(=O)O (stereo not given) | – | inactive |
| CCCOc1nn(C(=O)NS(=O)(=O)c2ccccc2C(=O)OC)c(=O)n1C | – | inactive |
| S=C([S-])NCCNC(=S)[S-].[Mn+2] | 40.5 µM (active) | – |
| COP(=O)(OC)OC=C(Cl)Cl | – | inactive |
| CNC(=O)ON=C(SC)C(=O)N(C)C | – | inactive |
| CCCC(=NOCC)C1=C(O)CC(CC(C)SCC)CC1=O (stereo not given) | – | inactive |
